# Out of some 330,000 compounds screened, about 1,900 (0.58%) were called active. About 4% were inconclusive and are not listed. These entries were drawn from the full list. Measured potencies and affinities stand elsewhere. Unmarked numbers belong to inactive results. Cut-off read from the data, not from the text of the source: inconclusive = inhibition above about 70% without an active follow-up result; inactive = below that.
# Experiment: M. tuberculosis growth inhibition, HTS (AID 449762);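 note: bacterial growth assessed after seven days of incubation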
# Conditions: M. tuberculosis H37Rv growth inhibition, 7H9 media; at 25 µM; active compounds read high
row,Structure (SMILES),inhibition [%]
1,CCN(C[C@H]1N[C@@](Cc2ccccc2)(C(=O)OC)[C@H]2C(=O)N(C)C(=O)[C@@H]12)C(=O)Nc1ccc(F)cc1,4.09
2,CN(C)c1ccc(/C=C/C(=O)c2ccccc2)cc1[N+](=O)[O-],16.9
3,COc1ccc(Oc2ccc(/C=C/C(=O)c3ccc(O)cc3)cc2[N+](=O)[O-])cc1,8.6
4,COC(=O)c1cccc2c1NC(=O)C2=O,3.61
5,O=C(NCc1ccccc1Cl)c1cccc(OC2CCN(C(=O)C3CC3)CC2)c1,5.75
6,COc1ccccc1C1CC(c2ccc(C)cc2)Nc2ncnn21 (stereo unspecified),-9.91
7,COc1ccccc1C1CC(c2ccc(F)cc2)Nc2ncnn21 (stereo unspecified),-11.3
8,COC(=O)CN(c1ccc(C)cc1)S(=O)(=O)c1ccc(F)cc1,14.1
9,CSc1ccc(Cl)c(C(=O)NNC(=O)c2cccs2)c1,1.28
10,CCOC(=O)N/N=C\C=C\c1ccco1,-0.79
11,Cc1ccc(OCC(=O)N/N=C/C=C/c2ccco2)cc1,-6.27
12,COc1ccc(OC)c2c1cc(C(=O)N[C@H](C(=O)N1CCC(C(=O)O)CC1)C(C)C)n2C,-15.1
13,O=C(O)c1ccc(Cl)c(NCc2cccnc2)c1,-9.94
14,CCCc1cc(=O)[nH]c(SCC(=O)Nc2c(C)cccc2C)n1,0.09
15,Cc1cc(C(=O)NCCC(C)C)c2ccccc2n1,-3.78
16,C[N+](C)(CCOc1ccccc1)Cc1ccccc1 (tested in a mixture with another compound),-1.38
17,CC(C)(C)c1ccc(OCCNCc2ccccc2)cc1,14.6
18,CN(Cc1ccco1)C(=O)c1ccc(S(=O)(=O)N2CCCCCC2)cc1,2.26
19,COc1ccc(COC(=O)c2ccc(C)c(S(=O)(=O)N3CCOCC3)c2)cc1F,-4.83
20,C[n+]1c(-c2ccccc2)cc(-c2ccc(Cl)cc2)cc1-c1ccccc1,-0.15
21,C[n+]1c(-c2ccccc2)cc(-c2ccc(O)cc2)cc1-c1ccccc1,3.36
22,COCCCNC(=O)CN(c1cc(C(F)(F)F)ccc1Cl)S(C)(=O)=O,-8.65
23,COC(=O)c1c(C)nn(-c2ccc(OC(F)(F)F)cc2)c1-c1snnc1C,5.4

row,Structure (SMILES),inhibition [%]
1,COc1ccc(CCN(C)C(=O)C2CC(=O)N(Cc3ccc(C)cc3)C2)cc1OC (stereo unspecified),-4.64
2,O=C1Nc2ccc(Br)cc2C1(O)c1ccccc1 (stereo unspecified),-1.54
3,O=C1NC2(Nc3ccccc31)C(=O)Nc1ccc(Br)cc12 (stereo unspecified),6.01
4,O=C(Nc1ccc([N+](=O)[O-])cc1)c1cccc(S(=O)(=O)Nc2ccccn2)c1,-2.42
5,COc1ccc(-n2cc3ccc([N+](=O)[O-])cc3n2)cc1,-3.43
6,COc1ccccc1-n1cc2ccc([N+](=O)[O-])cc2n1,-3.35
7,O=c1c2c([N+](=O)[O-])cc([N+](=O)[O-])cc2nc2ccccn12,4.66
8,O=[N+]([O-])c1cnc2ccccc2c1,-7.59
9,C[C@H](CO)N1C[C@H](C)[C@@H](CN(C)Cc2ccncc2)Oc2c(cccc2N(C)C)C1=O,2.32
10,COc1ccc(Cl)cc1NC(=O)CN(C)C(=O)Cn1c(=O)oc2ccccc21,1.38
11,O=C(c1cc(COc2c(F)cccc2F)on1)N1CCN(C2CCCCC2)CC1,10.1
12,COc1ccc(-c2onc3ccc(C(=O)/C=C/N(C)C)cc23)cc1,6.78
13,O=c1oc2ccccc2c(Nc2cccc3ccccc23)c1[N+](=O)[O-],20.4
14,O=c1oc2ccccc2c(Nc2ccc(O)cc2)c1[N+](=O)[O-],-6.31
15,CCn1c(SCC(=O)Nc2ccc3c(c2)OCCO3)nnc1C1CC1,-3.26
16,CC1Cc2cc(-c3csc(NC(=O)Cc4ccccc4)n3)ccc2N1S(C)(=O)=O (stereo unspecified),54.4
17,CCC(=O)Nc1nc(-c2ccc3c(c2)CC(C)N3S(C)(=O)=O)cs1 (stereo unspecified),58.2
18,Cc1ccc(CCNC(=O)C2CCN(S(=O)(=O)c3ccc4c(c3)oc(=O)n4C)CC2)cc1,-5.23
19,Cc1ccc(C(=O)CSc2nc(C)cc(C)c2C(N)=O)cc1,69
20,Cc1cc(C)c(C(N)=O)c(SCC(=O)c2cc(C)c(C)cc2C)n1,5.89
21,CN(C)c1oc(-c2ccc(Cl)cc2)nc1S(=O)(=O)c1ccccc1,3.09
22,COc1ccc(CS(=O)(=O)CC(C)(O)c2ccc(Cl)cc2)cc1 (stereo unspecified),8.74
23,Cc1cc(C)n(-c2ccc(C(=O)OCC(=O)Nc3cc(S(C)(=O)=O)ccc3Cl)cc2)n1,9.43

row,Structure (SMILES),inhibition [%]
1,Cc1cc(C(=O)N/N=C/C(Cl)=C/c2ccccc2)c(C)o1,2.89
2,CC(/C=N\NC(=O)c1cc(C)oc1C)=C\c1ccccc1,5.28
3,COC(=O)c1cc(NC(=O)c2ccc(-c3ccccc3)cc2)ccc1Cl,-0.43
4,O=C(CSc1ncn[nH]1)NCc1ccc(Cl)cc1,23.7
5,CC(C)c1ccc(C(=O)CSc2ncn[nH]2)cc1,-3.26
6,Cc1ccc2c(c1)Oc1ccc([N+](=O)[O-])cc1C(=O)N2,3.53
7,Cc1ccc2c(c1)Oc1ccc(NC(=O)CCCl)cc1C(=O)N2,11.1
8,Cc1ccc(Cn2c(N)c(S(=O)(=O)c3cccs3)c3nc4ccccc4nc32)cc1,-12
9,COc1ccc(C(CNC(=O)COc2ccc(-c3ccccc3)cc2)N2CCOCC2)cc1 (stereo unspecified),-6.25
10,N/C(=N\[N+](=O)[O-])N1CCN(C(=O)c2ccccc2)CC1,-7.03
11,Cc1ccc(S(=O)(=O)Nc2cccc3ncccc23)cc1,0.6
12,Cc1ccc(S(=O)(=O)Nc2ccnc3ccccc23)cc1,-5.18
13,O=S(=O)(c1ccc(=S)[nH]c1)N1CCCC1,-0.36
14,CC(CCc1ccccc1)NC(=O)CCNC(=O)c1ccccc1Cl (stereo unspecified),0.74
15,O=C(CCSCc1ccccc1F)NCc1cccnc1,12.2
16,O=C(Nc1nc2c(s1)CCCC2)c1cc(-c2ccncc2)nc2ccccc12,-5.59
17,O=C(Nc1nc2c(s1)CCCC2)c1cc(-c2ccccc2)nc2ccccc12,65.5
18,COc1ccc(-c2oc3ccc(-c4ccc(OC)nc4)cc3c2-c2ccc(OC)cc2)cc1,3.96
19,COc1ccc(-c2ccc3oc(-c4ccc(OC)cc4)c(C#CC4(O)CCCCC4)c3c2)cc1,61.2
20,CCC(C)(C)NC(=O)C(c1cccs1)N(C(=O)c1ccn[nH]1)c1cccc(OC)c1 (stereo unspecified),-8.05
21,Cc1nn(-c2cc(N3CCCC3)ccc2[N+](=O)[O-])c(=O)c2ccccc12,-3.75
22,CN1CCN(c2ccc([N+](=O)[O-])c(-n3nc(-c4ccccc4)c4ccccc4c3=O)c2)CC1,38.4
23,COc1cc(C=O)ccc1OCC(=O)N1CCOCC1,-0.06

row,Structure (SMILES),inhibition [%]
1,CCc1nc2c(c(=O)[nH]1)C(CC)(CC)Cc1ccccc1-2,5.03
2,CCC1(CC)Cc2ccccc2-c2nc(CN3CCOCC3)[nH]c(=O)c21,51.6
3,O=C(Nc1cccc(S(=O)(=O)N2CCCC2)c1)c1cc(=O)[nH]c2ccccc12,-4.61
4,Cc1nc2ccc(NC(=O)c3ccccc3)cc2s1,3.89
5,Cc1nc2ccc(Oc3ccccc3)cc2s1,7.08
6,Cn1c(=O)n(C)c2cc(NC(=O)c3cc4ccccc4o3)ccc21,6.91
7,COc1ccc(-n2cc(CNCCCn3ccnc3)c(-c3ccccc3Cl)n2)cc1,13.2
8,COc1ccc(-n2cc(CNCCc3nc(C)cc(C)n3)c(-c3ccccc3Cl)n2)cc1,68.4
9,COc1ccc(OCCN2C(=O)c3ccccc3C2=O)c([N+](=O)[O-])c1,-4.41
10,COc1cc2[nH]c(C(=O)NCCc3ccccc3)cc2c(OC)c1OC,0.36
11,COC(=O)c1cnn(-c2ccc(C)c(C)c2)c1-n1cccc1,3
12,Cc1c(Cl)ccc2c1NC(=O)C21NC(CCC(N)=O)[C@H]2C(=O)N(c3ccc(Cl)cc3)C(=O)[C@H]21 (stereo partly specified),-9
13,Cc1c(Cl)ccc2c1NC(=O)[C@]21N[C@@H](CCC(N)=O)[C@H]2C(=O)N(c3ccc(F)cc3)C(=O)[C@H]21,-5.78
14,CC(=O)N(C)c1ccc(OCC(O)Cn2c(C)nc3ccccc32)cc1 (stereo unspecified),0.96
15,CCC(c1nnc(SCC(=O)Nc2cc(S(C)(=O)=O)ccc2Cl)n1Cc1ccccc1)N(C)C (stereo unspecified),-14.3
16,C=CCSc1n[nH]c(-c2ccc(OC)cc2)n1,-6.49
17,C=CCSc1n[nH]c(-c2ccc(OCCC)cc2)n1,56.7
18,Cc1ccc(NC(=O)c2ccc(OC(=O)COc3ccc(Cl)c(C)c3)cc2)cc1,-2.96
19,COc1ccc(Cc2[nH]n3c(=O)c(Cl)c(C)nc3c2-c2ccccc2)cc1,35.3
20,O=C(Cn1nc(CNc2ccc(Cl)cc2)[n+]2c1CCCCC2)c1ccccc1,0.81
21,O=C(Cn1nc(CNc2ccc(Br)cc2)[n+]2c1CCCCC2)c1ccc([N+](=O)[O-])cc1,64.9
22,CCCCN1C(=O)C(=O)N(c2ccccc2)C1=S,5.31

# Source: PubChem BioAssay AID449762 (Southern Research Specialized Biocontainment Screening …, 2010)
